aSyn yeast inh: rescues yeast growth from alpha-synuclein toxicity; Yeast expressing alpha-synuclein, growth rescue, BacTiter-Glo, 24 h; Potency, µM (series often up to 46.1 µM), most hits filed as activators; hit rate 0.14% among 370,000; also: nearly all actives have a fitted effect of over 65% in size
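Readout is rescue of growth in alpha-synuclein-expressing yeast, so inhibitors of toxicity appear as activators. Growth after 24 hr at 30 deg C in galactose medium is quantified by luminescence.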
Abeta yeast res: A-beta toxicity reversal in yeast; hit rate 0.063% among 410,000; yeast expressing A-beta42, growth rescue, OD600, 48 h; response scale: 0% DMSO, 100% iron-clioquinol control; Potency, µM (series often up to 46.1 µM), hits mostly activators; AID 1347071; also: nearly all actives have a fitted effect of over 55% in size
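Yeast A-beta toxicity model in growth medium with pinned compounds, 48 h at 30 C; growth read as absorbance at 600 nm. Normalized to FeCl3/clioquinol equimolar mix (positive) and DMSO (negative).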
PTAP TSG101 blk: blocks PTAP/TSG101 interaction to inhibit HIV-1 budding; Q99816; Fluorescence polarization, FITC-PTAP peptide / Tsg101 binding; Potency, µM (titrated, usually from 115 µM), most hits filed as inhibitors; 340,000 tested, under 10 active; active = well fitted inhibition curve with a large enough effect in the main read-out, with a control signal flat, not every such curve was filed as active; inconclusive = small, poorly fitted or top-dose-only effect, or effect the other way, or a change in a side signal; inactive = no such curve, though single readings can be large or run the other way
Target sequence (Q99816 whole entry, looked up): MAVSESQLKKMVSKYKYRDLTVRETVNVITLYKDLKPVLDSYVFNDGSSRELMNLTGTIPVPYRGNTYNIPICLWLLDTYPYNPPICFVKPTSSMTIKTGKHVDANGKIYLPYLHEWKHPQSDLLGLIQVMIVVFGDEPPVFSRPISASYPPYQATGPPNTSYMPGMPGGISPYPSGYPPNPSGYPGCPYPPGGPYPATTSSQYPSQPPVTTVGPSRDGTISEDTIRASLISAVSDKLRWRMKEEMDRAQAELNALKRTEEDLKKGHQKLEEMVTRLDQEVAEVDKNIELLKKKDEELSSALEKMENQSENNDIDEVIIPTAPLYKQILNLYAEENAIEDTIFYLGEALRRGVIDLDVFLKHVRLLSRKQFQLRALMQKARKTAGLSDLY
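Fluorescence polarization binding of Tsg101 binding domain (10 uM final) to FITC-labeled PTAP peptide (50 nM final) in HEPES pH 7.5 buffer with NaCl, Tween 20, EDTA, TCEP. Compounds added before peptide; binding 20 min at RT.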
FUS suppressor: rescues growth of FUS-expressing yeast; hit rate 0.24% among 390,000; Potency, µM (titrated, usually from 76.6 µM), most hits filed as activators; S. cerevisiae FUS-expressing, growth rescue, OD600, 24 h; also: nearly all actives have a fitted effect of over 55% in size
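Compound concentration series was pinned onto galactose-induced FUS-expressing yeast seeded at OD 0.005. Plates sat 24hr at 30C; absorbance at 600 nm gave growth. DMSO served as background control.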
TDP-43 yeast inh: inhibitors of TDP-43 toxicity in yeast. TDP-43 expressing yeast growth rescue, BacTiter-Glo, 24 h. hit rate 1.8% among 410,000. Potency, µM (series often up to 46.1 µM), usual class: activators; also: nearly all actives have a fitted effect of over 50% in size
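Yeast expressing TDP-43 (pregrown in raffinose, seeded at OD600=0.02 in galactose medium) exposed to compounds 24 hr at 30 deg C. Growth read by BacTiter-Glo luminescence; rescue of toxicity appears as increased signal.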
Hits are given with their value; 0 = inactive; ? = inconclusive; - = no result shown; [ ] = dose if it differs, or a comment. Sampled rows, rich in hits. Any-hit rate of the full collection: about 2.1%. Unless noted, calls follow the shape of the dose curve; as a rule, active = well fitted curve in the direction sought with a large enough effect; inconclusive = small, poorly fitted or top-dose-only effect, or another doubt; inactive = no such curve, though single readings can be large; an effect the other way counts as inactive or inconclusive.

SMILES	aSyn yeast inh	Abeta yeast res	PTAP TSG101 blk	FUS suppressor	TDP-43 yeast inh
CC1(C)OC(=O)C2=C(C[C@@H](C3CCCCC3)O[C@H]2c2ccc(Cl)cc2)O1	0	0	-	0	0
Cc1cc(/C([O-])=C(/C(=S)Nc2ccc(F)cc2)[n+]2ccccc2)c(C)n1-c1ccc(F)cc1	0	0	0	?	0
COc1ccc(N2C(=O)CSC23C(=O)N2c4c(cccc43)C(C)=CC2(C)C)cc1 (configuration not stated)	16µM	0	0	0	0
CC(=O)N1CCN(C(C)=O)c2ccccc21	0	0	0	-	0
CCOC(=O)Cc1csc(NC(=O)COc2c(C)cccc2C)n1	0	0	0	0	0
O=C(O)c1cccc(N2C(=O)CSC2=S)c1	35µM	0	0	0	?
Cc1nn(C(=O)CNS(=O)(=O)c2ccccc2)c(C)c1Sc1ccc(Cl)cc1	0	0	0	-	16µM
COc1ccc(CCN=c2c([N+](=O)[O-])nn(-c3cccc(C)c3)n2O)cc1OC	0	0	0	0	17.8µM
O=C(CCCN1C(=O)/C(=C/c2ccccc2Cl)SC1=S)Nc1ccccn1	0	0	0	0	0
COc1ccc(OCc2nc3ccccc3n2Cc2ccc(C(C)(C)C)cc2)cc1	-	0	-	0	0
CCCCNC(=S)N(C)/N=C/c1ccc(F)cc1	0	0	0	-	11µM
Cc1nn(Cc2ccc(Cl)c(Cl)c2)c(C)c1NC(=O)c1cc(-c2ccco2)on1	0	?	0	?	0
COc1cccc(OC)c1-c1nn2c(-c3ccco3)nnc2s1	-	0	0	0	0
COc1ccc2c(CC(=O)Nc3ncc(C)s3)coc2c1	0	0	0	0	-
O=C(CCn1c(=O)c2cccn2c2cccnc21)NCc1ccc(Cl)cc1	-	0	-	0	0
C=CCNC(=O)/C(C#N)=C/c1cc(Br)ccc1OC	0	0	0	0	11µM
Cc1cccc(OCCSc2nncn2C)c1	0	0	0	0	0
COc1ccc([C@@H]2CC=C(C(=O)O)[C@H](c3ccc(F)cc3)N2S(=O)(=O)c2ccc(Cl)cc2)cc1	0	0	0	?	14µM
N#Cc1nc(-c2cccs2)oc1NCc1ccc2c(c1)OCO2	0	0	0	0	28µM
Cc1cc2n(n1)CCC(=O)N2Cc1ccc(C(=O)Nc2cccc(C(F)(F)F)c2)cc1	-	0	-	0	0
O=C(CSc1nc(-c2ccccc2)[nH]c1-c1ccccc1)Nc1ccc2c(c1)OCO2	-	0	-	0	0
CCc1ccc2nc(N(Cc3cccnc3)C(=O)c3ccc(C#N)cc3)sc2c1	-	0	-	0	1.8µM
O=C(c1ccncc1)N1CCN(c2cc(-c3ccccc3)nc3cc(-c4cccc(Cl)c4)nn23)CC1	?	0	-	0	?
N#C/C(=C\c1ccc(Cl)cc1)C(=O)Nc1cccnc1	0	13µM	0	0	0[1.82 µM]
CCCCOc1ccc(C(=O)N(Cc2ccc(N(C)C)cc2)Cc2ccco2)cc1	-	0	-	0	?
SMILES	aSyn yeast inh	Abeta yeast res	PTAP TSG101 blk	FUS suppressor	TDP-43 yeast inh
COc1ccc2c(CC(=O)Nc3nc(C)cs3)coc2c1	0	0	0	0	13µM
COc1ccc(CN2COc3ccc4c(-c5ccc(OC)cc5)cc(=O)oc4c3C2)cc1	-	0	-	0	0
COc1cccc(NC(=O)C2CCCN(c3ncnc4onc(-c5ccc(F)cc5)c34)C2)c1 (configuration not stated)	-	0	-	0	0
COc1ccc(C(=O)Nc2cccc(OC(=O)c3ccco3)c2)cc1	0	0	0	0	18µM
Cc1cc(NCc2ccccc2)nc(-c2ccccc2O)n1	0	0	0	0	11µM
Cc1ccc(OCC(=O)Nc2cccc(C(=O)OCc3cc(=O)n4nc(C)sc4n3)c2)cc1	-	0	-	0	0
CCn1c(=O)cc(OCC(=O)N(C)c2cc(Cl)ccc2C)c2ccccc21	-	0	-	0	0
O=C(CSc1cccc(C(F)(F)F)c1)NCc1ccccc1	0	0	0	0	11µM
Nc1[nH]c(=S)nc2nnsc12	0	-	-	-	-
CC(=O)Nc1ccc(N/C=C/C(=O)c2ccccc2)cc1	0	0	0	0	13µM
CCOC(=O)C1CCCN(C(=O)c2ccc(NC(=O)c3nsc4ccccc34)cc2)C1 (configuration not stated)	-	0	-	?	?
Cc1cccc(CCN=c2c([N+](=O)[O-])nn(-c3ccccc3)n2O)c1	0	0	0	0	15.8µM
CC(C)N(Cc1nc(-c2ccccc2)no1)C(=O)CN(C)S(=O)(=O)c1ccccc1	0	0	0	0	13µM
O=C(NCc1nc2ccccc2[nH]1)C1=C[C@@H](c2ccccc2)C[C@@H](OCc2ccc(CO)cc2)O1	0	0	0	0	0
Cc1cc(/C([O-])=C(/C(=S)Nc2ccccc2)[n+]2ccccc2)c(C)n1-c1ccccc1	0	0	0	16µM	0
CC(=O)Nc1ccc(NC(=O)Cc2sc(-c3cccnc3)nc2-c2ccc(C)cc2)cc1	0	0	0	28µM	0
O=C1NCCc2c1[nH]c1c(Cl)ccc(Cl)c21	0	0	0	0	10µM
CCOC(=O)c1[nH]c(C)c(CCC(=O)NCc2ccccc2Cl)c1C	-	0	-	0	0[9.22 µM]
COc1ccc(OC)c(-c2nc3c(C#N)c[nH]n3c2NC2CCCCC2)c1	-	0	-	0	0[9.22 µM]
CCNC(=O)c1ccc2c(c1)sc1nc(-c3cccc(OC)c3)cn12	-	0	-	0	16µM
COc1ccc(N2C(=O)CC(Sc3nc(C)c4c(n3)CCCC4)C2=O)cc1 (configuration not stated)	0	0	0	0	0
Cc1ccc(S(=O)(=O)CCC(=O)c2cccc([N+](=O)[O-])c2)cc1	0	0	0	0	18µM
COc1cccc(CNC(=O)c2c(C)nn(-c3cccc(C)c3)c2-n2cccc2)c1	-	0	-	0	35µM
CCOC(=O)[C@]12CCCCC/C=C\1N(CCc1ccc(Cl)cc1)C(=O)[C@H]2CC(=O)NCc1cccs1	-	-	-	0	-
C#Cc1ccc(NC(=O)C2(C)CCN2C(=O)Cc2ccc(C(C)C)cc2)cc1 (configuration not stated)	0	0	-	0	35µM
Cc1ccccc1-c1cc2nc(OCC3CCCO3)n(C)c(=O)c2s1 (configuration not stated)	0	0	-	?	?
O=S(=O)(c1cc(Br)ccc1Br)N1CCCCCC1	0	0	0	0	7.9µM
COc1ccccc1CCNC(=O)c1ccc(NC(=O)N2CC(C)Sc3ccccc32)cc1 (configuration not stated)	-	0	-	0	0
O=CNc1cc(-c2ccccc2)cn2c(-c3ccc(F)c(Cl)c3)cnc12	0	0	-	0	?

Screening data: PubChem BioAssay, National Center for Advancing Translational Sciences (NCATS)
